Assay results from article PMC7862700, “An all-to-all approach to the identification of sequence-specific readers for epigenetic DNA modifications on cytosine”.

Key:
Assay in all cases: DAPPL (digital affinity profiling via proximity ligation, sequencing); 10 mM Tris-HCl pH 7.5, 50 mM NaCl, 1 mM DTT, 4% glycerol, room temperature, 30 min; GST-TFs on glutathione beads, 16-mer random dsDNA library, 0.1% formaldehyde crosslink after washing; high values mean tight binding
Conditions in all cases: protein: recombinant; tags: N-terminal GST; dsDNA, one strand shown
FLI1 = target: T1, FLI1 (Homo sapiens, UniProt Q01543 1-452)
T1 sequence: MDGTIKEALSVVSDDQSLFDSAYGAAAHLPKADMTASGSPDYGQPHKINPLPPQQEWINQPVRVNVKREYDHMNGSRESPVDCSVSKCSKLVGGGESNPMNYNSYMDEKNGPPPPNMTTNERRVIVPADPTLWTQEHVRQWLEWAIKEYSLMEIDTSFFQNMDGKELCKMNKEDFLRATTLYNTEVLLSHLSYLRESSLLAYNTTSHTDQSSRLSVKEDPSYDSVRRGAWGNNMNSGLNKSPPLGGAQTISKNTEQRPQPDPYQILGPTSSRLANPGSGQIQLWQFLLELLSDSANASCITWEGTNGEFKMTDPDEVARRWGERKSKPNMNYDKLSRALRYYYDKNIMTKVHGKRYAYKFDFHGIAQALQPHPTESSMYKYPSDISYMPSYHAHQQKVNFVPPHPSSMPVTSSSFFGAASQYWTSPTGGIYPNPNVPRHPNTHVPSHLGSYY
How it was run: (§1)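 Human transcription factors were made in yeast as GST fusions, captured on glutathione beads and barcoded with DNA. With a tag-only sample included, the pool was incubated with 200 nmole of a random double-stranded 16-mer DNA library in Tris/NaCl/DTT/glycerol buffer at room temperature for 30 min, then crosslinked with 0.1% formaldehyde after washing, ligated by proximity, amplified and sequenced. For binding signal, each hexamer's read frequency for a factor is divided by its frequency for the tag-only sample.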

ELK1 = target: T2, ELK1 (Homo sapiens, UniProt P19419 1-428)
T2 sequence: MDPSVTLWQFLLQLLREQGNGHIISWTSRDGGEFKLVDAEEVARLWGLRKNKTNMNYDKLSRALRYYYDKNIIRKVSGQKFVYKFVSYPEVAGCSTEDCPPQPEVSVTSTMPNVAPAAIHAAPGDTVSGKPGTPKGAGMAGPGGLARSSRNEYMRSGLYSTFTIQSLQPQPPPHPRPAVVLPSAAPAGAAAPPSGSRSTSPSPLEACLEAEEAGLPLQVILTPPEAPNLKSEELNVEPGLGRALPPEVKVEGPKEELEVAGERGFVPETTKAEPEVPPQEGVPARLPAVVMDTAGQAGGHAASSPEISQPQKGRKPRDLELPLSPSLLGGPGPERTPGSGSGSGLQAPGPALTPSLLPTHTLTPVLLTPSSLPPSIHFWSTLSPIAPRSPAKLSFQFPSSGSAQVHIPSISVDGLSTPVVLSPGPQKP
How it was run: as §1

ELF1 = ELF1 (Homo sapiens, UniProt P32519 1-619)
Sequence of ELF1 (P32519 whole entry): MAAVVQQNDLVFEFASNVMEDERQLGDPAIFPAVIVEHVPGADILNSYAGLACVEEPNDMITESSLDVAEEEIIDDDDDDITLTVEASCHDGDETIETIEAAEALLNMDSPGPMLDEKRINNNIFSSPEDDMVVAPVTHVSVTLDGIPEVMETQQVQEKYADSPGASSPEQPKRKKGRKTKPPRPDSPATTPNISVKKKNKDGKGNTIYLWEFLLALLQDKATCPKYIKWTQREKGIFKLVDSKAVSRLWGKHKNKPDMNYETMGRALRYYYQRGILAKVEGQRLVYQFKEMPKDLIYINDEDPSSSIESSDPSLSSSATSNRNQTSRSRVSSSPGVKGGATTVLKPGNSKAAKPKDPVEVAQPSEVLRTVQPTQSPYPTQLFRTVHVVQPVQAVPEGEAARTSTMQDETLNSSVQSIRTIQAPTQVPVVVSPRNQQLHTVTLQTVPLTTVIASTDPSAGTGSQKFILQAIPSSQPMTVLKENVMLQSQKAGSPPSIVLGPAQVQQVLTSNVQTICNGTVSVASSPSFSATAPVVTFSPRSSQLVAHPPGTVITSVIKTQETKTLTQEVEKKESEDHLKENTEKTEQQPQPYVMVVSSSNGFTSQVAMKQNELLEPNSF
How it was run: as §1

EHF = target: T3, EHF (Homo sapiens, UniProt Q9NZC4 1-300)
T3 sequence: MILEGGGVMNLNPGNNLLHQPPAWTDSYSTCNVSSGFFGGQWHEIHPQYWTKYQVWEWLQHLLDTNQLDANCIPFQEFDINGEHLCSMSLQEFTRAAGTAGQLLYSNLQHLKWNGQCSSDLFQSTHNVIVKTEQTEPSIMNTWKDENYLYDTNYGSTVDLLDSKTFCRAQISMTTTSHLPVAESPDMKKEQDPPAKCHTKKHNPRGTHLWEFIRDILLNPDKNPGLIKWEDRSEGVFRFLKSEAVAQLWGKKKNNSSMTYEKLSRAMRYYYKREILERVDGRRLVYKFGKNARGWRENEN
How it was run: as §1

SPIB = SPIB (Homo sapiens, UniProt Q01892 1-262)
Sequence of SPIB (Q01892 whole entry): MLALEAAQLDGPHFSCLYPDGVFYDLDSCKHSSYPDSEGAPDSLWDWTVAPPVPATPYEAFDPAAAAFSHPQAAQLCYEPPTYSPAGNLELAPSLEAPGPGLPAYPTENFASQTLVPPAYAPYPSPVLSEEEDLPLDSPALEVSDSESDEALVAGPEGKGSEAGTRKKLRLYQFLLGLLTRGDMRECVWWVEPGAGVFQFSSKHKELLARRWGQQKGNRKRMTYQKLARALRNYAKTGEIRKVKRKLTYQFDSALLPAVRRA
How it was run: as §1

ELK3 = target: T4, ELK3 (Homo sapiens, UniProt P41970 1-407)
T4 sequence: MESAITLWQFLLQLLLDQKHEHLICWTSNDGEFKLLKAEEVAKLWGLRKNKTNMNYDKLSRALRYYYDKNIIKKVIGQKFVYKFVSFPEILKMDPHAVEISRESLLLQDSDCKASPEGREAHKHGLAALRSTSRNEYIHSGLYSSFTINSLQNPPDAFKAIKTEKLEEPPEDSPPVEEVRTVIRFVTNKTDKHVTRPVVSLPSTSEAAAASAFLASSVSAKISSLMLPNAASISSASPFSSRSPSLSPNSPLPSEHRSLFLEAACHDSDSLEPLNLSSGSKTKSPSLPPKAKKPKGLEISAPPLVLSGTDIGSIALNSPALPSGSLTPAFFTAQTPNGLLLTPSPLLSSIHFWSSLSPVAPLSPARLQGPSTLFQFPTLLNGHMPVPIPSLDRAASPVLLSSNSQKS
How it was run: as §1

SPIC = target: T5, SPIC (Homo sapiens, UniProt Q8N5J4 1-248)
T5 sequence: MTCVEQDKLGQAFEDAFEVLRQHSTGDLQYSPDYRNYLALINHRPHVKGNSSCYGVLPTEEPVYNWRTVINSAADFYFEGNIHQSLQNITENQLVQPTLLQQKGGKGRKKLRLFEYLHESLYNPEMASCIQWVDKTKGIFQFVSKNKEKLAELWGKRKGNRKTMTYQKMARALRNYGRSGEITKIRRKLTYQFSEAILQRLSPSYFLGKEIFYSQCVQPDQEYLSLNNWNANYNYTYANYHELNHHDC
How it was run: as §1

ELF4 = ELF4 (Homo sapiens, UniProt Q99607 1-663)
Sequence of ELF4 (Q99607 whole entry): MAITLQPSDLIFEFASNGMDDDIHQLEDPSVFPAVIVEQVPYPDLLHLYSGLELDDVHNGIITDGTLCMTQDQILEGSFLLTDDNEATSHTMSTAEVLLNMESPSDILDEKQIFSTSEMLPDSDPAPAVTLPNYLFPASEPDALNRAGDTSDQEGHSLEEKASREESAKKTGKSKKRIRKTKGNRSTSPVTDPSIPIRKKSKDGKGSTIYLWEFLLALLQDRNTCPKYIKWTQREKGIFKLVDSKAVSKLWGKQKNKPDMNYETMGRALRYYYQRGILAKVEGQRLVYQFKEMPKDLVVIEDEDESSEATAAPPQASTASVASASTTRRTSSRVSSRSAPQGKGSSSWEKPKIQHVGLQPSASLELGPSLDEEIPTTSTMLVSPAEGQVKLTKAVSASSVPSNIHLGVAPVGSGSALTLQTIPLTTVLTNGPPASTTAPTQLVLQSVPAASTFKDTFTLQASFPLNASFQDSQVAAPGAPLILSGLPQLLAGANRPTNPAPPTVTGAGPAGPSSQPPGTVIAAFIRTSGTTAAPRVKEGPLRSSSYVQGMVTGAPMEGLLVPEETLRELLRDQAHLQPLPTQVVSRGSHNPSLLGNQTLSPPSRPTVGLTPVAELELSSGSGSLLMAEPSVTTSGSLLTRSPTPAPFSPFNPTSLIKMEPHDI
How it was run: as §1

ELK4 = target: T6, ELK4 (Homo sapiens, UniProt P28324-2 1-405)
T6 sequence: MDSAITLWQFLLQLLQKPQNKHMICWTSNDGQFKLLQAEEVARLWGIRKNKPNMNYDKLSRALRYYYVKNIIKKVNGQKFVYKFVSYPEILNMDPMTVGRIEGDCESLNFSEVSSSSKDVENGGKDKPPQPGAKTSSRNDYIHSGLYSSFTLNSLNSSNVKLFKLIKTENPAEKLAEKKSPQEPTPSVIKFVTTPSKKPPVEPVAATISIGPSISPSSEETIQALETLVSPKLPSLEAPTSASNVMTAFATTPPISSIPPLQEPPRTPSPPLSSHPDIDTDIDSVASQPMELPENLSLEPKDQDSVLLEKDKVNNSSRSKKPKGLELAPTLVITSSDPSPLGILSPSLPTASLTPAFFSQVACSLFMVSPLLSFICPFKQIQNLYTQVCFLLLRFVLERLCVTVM
How it was run: as §1

ELF3 = target: T7, ELF3 (Homo sapiens, UniProt P78545 1-371)
T7 sequence: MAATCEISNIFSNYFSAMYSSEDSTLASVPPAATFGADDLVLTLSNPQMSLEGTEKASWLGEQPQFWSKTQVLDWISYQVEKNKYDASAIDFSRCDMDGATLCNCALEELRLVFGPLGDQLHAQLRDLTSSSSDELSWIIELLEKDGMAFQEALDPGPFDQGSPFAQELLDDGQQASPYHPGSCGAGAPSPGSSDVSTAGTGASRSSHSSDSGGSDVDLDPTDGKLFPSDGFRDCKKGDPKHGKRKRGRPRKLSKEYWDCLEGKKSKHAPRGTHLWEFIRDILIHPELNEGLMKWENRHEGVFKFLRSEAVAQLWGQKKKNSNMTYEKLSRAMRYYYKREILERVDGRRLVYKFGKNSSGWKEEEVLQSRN
How it was run: as §1

ETV1 = ETV1 (Homo sapiens, UniProt P50549 1-477)
Sequence of ETV1 (P50549 whole entry): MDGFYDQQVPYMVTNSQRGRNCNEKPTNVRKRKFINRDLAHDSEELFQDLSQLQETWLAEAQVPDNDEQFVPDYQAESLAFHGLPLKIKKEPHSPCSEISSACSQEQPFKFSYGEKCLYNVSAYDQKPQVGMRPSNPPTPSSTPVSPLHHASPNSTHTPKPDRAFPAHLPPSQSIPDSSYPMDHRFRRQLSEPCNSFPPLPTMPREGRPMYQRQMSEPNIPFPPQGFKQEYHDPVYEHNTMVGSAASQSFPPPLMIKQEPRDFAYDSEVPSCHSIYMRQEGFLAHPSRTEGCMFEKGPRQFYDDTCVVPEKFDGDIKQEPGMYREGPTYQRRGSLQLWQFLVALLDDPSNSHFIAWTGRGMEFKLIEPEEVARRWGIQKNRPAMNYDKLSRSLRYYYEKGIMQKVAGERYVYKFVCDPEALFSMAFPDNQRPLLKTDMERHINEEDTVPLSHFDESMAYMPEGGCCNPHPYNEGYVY
How it was run: as §1

ERF = target: T8, ERF (Homo sapiens, UniProt P50548 1-548)
T8 sequence: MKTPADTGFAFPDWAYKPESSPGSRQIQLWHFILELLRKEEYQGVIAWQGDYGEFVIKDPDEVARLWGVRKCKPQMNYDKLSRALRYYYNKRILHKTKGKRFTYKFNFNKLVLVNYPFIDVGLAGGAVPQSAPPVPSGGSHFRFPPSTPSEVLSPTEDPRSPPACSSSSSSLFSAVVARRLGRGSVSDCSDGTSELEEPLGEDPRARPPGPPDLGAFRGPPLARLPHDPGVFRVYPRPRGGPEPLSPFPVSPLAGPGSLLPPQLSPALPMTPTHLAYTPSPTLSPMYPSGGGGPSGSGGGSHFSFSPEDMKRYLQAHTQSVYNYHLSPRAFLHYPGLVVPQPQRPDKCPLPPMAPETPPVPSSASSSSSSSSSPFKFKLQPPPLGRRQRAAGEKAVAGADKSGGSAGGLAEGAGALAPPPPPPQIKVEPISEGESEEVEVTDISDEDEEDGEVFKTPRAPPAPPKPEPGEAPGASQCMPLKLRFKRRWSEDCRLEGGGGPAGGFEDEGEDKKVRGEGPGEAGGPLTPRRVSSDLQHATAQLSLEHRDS
How it was run: as §1

ETV3L = target: T9, ETV3L (Homo sapiens, UniProt Q6ZN32 1-361)
T9 sequence: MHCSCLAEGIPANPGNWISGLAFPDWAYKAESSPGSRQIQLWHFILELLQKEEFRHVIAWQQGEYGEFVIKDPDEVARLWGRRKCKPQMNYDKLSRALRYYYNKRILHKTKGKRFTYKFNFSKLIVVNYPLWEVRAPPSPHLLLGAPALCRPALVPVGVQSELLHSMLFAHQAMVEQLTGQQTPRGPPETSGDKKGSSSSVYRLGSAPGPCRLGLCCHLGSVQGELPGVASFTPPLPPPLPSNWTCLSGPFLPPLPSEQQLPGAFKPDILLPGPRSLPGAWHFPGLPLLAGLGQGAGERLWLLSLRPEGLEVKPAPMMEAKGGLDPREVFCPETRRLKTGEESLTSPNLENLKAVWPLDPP
How it was run: as §1

ETS2 = target: T10, ETS2 (Homo sapiens, UniProt P15036 1-469)
T10 sequence: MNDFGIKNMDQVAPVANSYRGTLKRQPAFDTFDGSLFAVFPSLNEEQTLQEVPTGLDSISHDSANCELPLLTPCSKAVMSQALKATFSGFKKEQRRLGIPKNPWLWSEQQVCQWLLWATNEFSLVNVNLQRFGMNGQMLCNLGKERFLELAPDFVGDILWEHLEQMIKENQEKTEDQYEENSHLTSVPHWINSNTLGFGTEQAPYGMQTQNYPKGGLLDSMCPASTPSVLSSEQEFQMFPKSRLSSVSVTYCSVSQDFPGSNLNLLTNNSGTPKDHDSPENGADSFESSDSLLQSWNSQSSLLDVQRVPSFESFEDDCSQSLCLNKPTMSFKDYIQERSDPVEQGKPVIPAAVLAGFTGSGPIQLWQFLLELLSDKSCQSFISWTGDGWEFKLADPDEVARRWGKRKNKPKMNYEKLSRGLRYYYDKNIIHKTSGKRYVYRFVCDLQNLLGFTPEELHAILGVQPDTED
How it was run: as §1

ETV7 = target: T11, ETV7 (Homo sapiens, UniProt Q9Y603 1-341)
T11 sequence: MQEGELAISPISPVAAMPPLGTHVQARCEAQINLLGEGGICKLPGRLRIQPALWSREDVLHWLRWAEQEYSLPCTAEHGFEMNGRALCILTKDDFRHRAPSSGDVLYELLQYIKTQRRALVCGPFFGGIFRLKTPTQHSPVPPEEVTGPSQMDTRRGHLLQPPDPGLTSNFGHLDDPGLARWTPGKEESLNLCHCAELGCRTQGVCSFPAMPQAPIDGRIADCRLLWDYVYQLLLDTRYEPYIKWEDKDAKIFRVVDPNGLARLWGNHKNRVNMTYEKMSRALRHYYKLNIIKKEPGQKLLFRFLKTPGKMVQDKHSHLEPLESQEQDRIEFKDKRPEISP
How it was run: as §1

ETV3 = target: T12, ETV3 (Homo sapiens, UniProt P41162-2 1-143)
T12 sequence: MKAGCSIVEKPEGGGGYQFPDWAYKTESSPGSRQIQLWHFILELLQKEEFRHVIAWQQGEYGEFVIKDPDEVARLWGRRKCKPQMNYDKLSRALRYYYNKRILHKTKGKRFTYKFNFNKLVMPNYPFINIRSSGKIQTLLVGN
How it was run: as §1

ETV6 = ETV6 (Homo sapiens, UniProt P41212 1-452)
Sequence of ETV6 (P41212 whole entry): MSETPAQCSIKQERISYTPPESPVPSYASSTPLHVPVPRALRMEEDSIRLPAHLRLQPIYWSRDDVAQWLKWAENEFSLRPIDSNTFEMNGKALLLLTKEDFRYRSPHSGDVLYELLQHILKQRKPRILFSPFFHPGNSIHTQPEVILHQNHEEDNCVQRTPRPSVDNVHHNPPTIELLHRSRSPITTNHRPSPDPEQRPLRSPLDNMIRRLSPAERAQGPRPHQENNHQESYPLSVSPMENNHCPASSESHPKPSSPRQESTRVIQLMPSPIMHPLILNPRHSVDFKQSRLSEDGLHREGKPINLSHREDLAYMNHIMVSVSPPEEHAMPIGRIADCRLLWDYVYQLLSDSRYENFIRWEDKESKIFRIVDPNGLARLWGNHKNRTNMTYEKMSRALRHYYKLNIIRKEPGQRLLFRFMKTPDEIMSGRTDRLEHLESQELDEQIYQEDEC
How it was run: as §1

Question: For GCCGCT, which binding signal (FLI1) is on record?
Answer: 1.09 fold enrichment (6-mer frequency, TF over GST control)

Question: And the binding signal (ELK1)?
Answer: 1.08 fold enrichment (6-mer frequency, TF over GST control)

Question: And the binding signal (ELF1)?
Answer: 1.12 fold enrichment (6-mer frequency, TF over GST control)

Question: And the binding signal (EHF)?
Answer: 1.04 fold enrichment (6-mer frequency, TF over GST control)

Question: What about the binding signal (SPIB) of the same sequence?
Answer: 1.1 fold enrichment (6-mer frequency, TF over GST control)

Question: What about the binding signal (ELK3) of the same sequence?
Answer: 1.06 fold enrichment (6-mer frequency, TF over GST control)

Question: What about the binding signal (SPIC) of the same sequence?
Answer: 1.19 fold enrichment (6-mer frequency, TF over GST control)

Question: What about the binding signal (ELF4) of the same sequence?
Answer: 1.14 fold enrichment (6-mer frequency, TF over GST control)

Question: What about the binding signal (ELK4) of the same sequence?
Answer: 1.1 fold enrichment (6-mer frequency, TF over GST control)

Question: What about the binding signal (ELF3) of the same sequence?
Answer: 1.1 fold enrichment (6-mer frequency, TF over GST control)

Question: What about the binding signal (ETV1) of the same sequence?
Answer: 1.15 fold enrichment (6-mer frequency, TF over GST control)

Question: And the binding signal (ERF)?
Answer: 1.23 fold enrichment (6-mer frequency, TF over GST control)

Question: What about the binding signal (ETV3L) of the same sequence?
Answer: 1.01 fold enrichment (6-mer frequency, TF over GST control)

Question: And the binding signal (ETS2)?
Answer: 1.09 fold enrichment (6-mer frequency, TF over GST control)

Question: What about the binding signal (ETV7) of the same sequence?
Answer: 1.05 fold enrichment (6-mer frequency, TF over GST control)

Question: And the binding signal (ETV3)?
Answer: 1.03 fold enrichment (6-mer frequency, TF over GST control)

Question: What about the binding signal (ETV6) of the same sequence?
Answer: 1.04 fold enrichment (6-mer frequency, TF over GST control)
